In PubChem BioAssay AID1347131 (National Center for Advancing Translational Sciences (NCATS), 2019):
Hit rate of the full screen: of about 410,000 compounds, about 2,000 (0.49%) were called active. A call without a number means that no potency is given here. Another 8% or so got no clear call; they are omitted. The call rests on the fitted dose curve; tested in HEK293 reporter line. Many of the other results were omitted from the sample, so actives are more common in it than they were.

Experiment: qHTS Assay for Foot and Mouth Disease Virus Antivirals: Primary Screen against the MLPCN compound library; further: nearly all actives have a fitted effect of over 55% in size
Settings: FMDV antiviral cell-based qHTS; series mostly up to 57.9 µM
Potency means the concentration at half of the fitted maximal effect.

SMILES	Potency
CN(C)/C=C/C(=O)c1cccc(Oc2ncccn2)c1	inactive
COc1ccc2nc(C)cc(SCC(=O)N/N=C/c3c(OC)ccc4ccccc34)c2c1	inactive
COc1ccc(-c2c3c(=O)n(C)c(=O)n(C)c3c3c(-c4ccccc4)nc4ccccc4n23)cc1	inactive
COc1cc(SC)ccc1C(=O)Nc1ccccn1	17.8 µM (active)
O=S(=O)(c1ccc(Cl)cc1)N1CCc2ccccc21	inactive
O=C(Nc1ccccc1)/C(=C/c1ccccc1)c1ccccc1	inactive
COc1cc(SC)ccc1C(=O)Nc1nc2ccccc2[nH]1	inactive
FC(F)(F)c1cc(-c2cccs2)nc(-n2cc(Br)cn2)n1	inactive
CCCN(CCC)CCCNC(=O)C1CCCN(Cc2nc(-c3ccc(Cl)cc3)oc2C)C1 (stereo not drawn)	inactive
CSc1ccccc1NC(=O)CSCc1ccc(Br)cc1	inactive
C(=N\Nc1ccc2ccccc2n1)/c1ccc2c(c1)OCCO2	inactive
COc1ccc(N2CCN(C(=O)CN3CCSc4ccccc43)CC2)cc1	inactive
COc1ccc(NC(=O)c2c(NC(=O)c3ccc(Br)cc3)sc3c2CCCC3)cc1	inactive
CCN(CC)S(=O)(=O)c1cccc(NC(=O)COC(=O)c2cncc(Br)c2)c1	inactive
C=CC(COCc1ccccc1)N([C@@H](Cc1ccccc1)C(=O)OC)S(=O)(=O)c1ccccc1Br (stereo partly drawn)	inactive
COc1cccc(-n2c(=O)c3c(C)c(C(=O)N(C)C)sc3n(Cc3ccc(F)cc3Cl)c2=O)c1	inactive
CC(=O)c1ccc(N2CCN(C(=O)CCCCn3c(=O)[nH]c4ccsc4c3=O)CC2)cc1	inactive
Cn1c(=O)c2c(nc(N3CCCCC3)n2CC(O)COc2ccccc2)n(C)c1=O (stereo not drawn)	inactive
COc1ccccc1-c1noc(-c2ccc(N3CCN(c4ccccc4)CC3)c([N+](=O)[O-])c2)n1	inactive
CCOc1ccc(CN(C)C(=O)c2cc(S(=O)(=O)N3CCCC3)ccc2C)cc1	inactive
Cc1ccccc1-n1c(SCc2c(C)noc2C)nnc1-c1c[nH]c2ccccc12	inactive
Cc1ccc(S(=O)(=O)N2CCN(C(=O)CCCN3C(=O)NC4(CCCC4)C3=O)CC2)cc1C	inactive
Cc1ccc2[nH]c(CSc3nnc(NC(=O)c4ccccc4F)s3)cc(=O)c2c1	inactive

SMILES	Potency
CN(CCC#N)c1ccc(/C=C(\C#N)c2ccccn2)cc1	14.1 µM (active)
CCCS(=O)(=O)c1cscc1NC(=O)c1c(-c2c(F)cccc2Cl)noc1C	inactive
O=C(/C=C/Nc1ccccc1F)c1ccc(Br)cc1	12.6 µM (active)
Clc1cc(Br)ccc1OCCCNCc1ccccc1	inactive
CN(C)N(Cc1ccccc1)C(=O)C(O)(c1ccccc1)c1ccccc1	inactive
O=C(/C=C/c1cccs1)c1cc(Cl)ccc1OC(=O)N1CCOCC1	17.8 µM (active)
CCSc1ncc(Cl)c(C(=O)N(Cc2ccccc2Cl)C2CCS(=O)(=O)C2)n1 (stereo not drawn)	inactive
Cc1ccc(/C=C/c2nc3ccccc3n2S(=O)(=O)c2cccc(Cl)c2)cc1	8.91 µM (active)
O=C1NC(=O)N(Cc2ccccc2)C(=O)/C1=C\N1CCCc2ccccc21	inactive
Cc1oc(-c2ccccc2F)nc1CS(=O)(=O)CC(=O)NC1CCCC(C)C1C (stereo not drawn)	inactive
COc1ccc(/C=N/NC(=O)c2nonc2C)cc1	11.2 µM (active)
CCc1ccc(C2CC(c3cccc(OC)c3)n3nc(N)nc3N2)cc1 (stereo not drawn)	inactive
Nc1cc(-c2ccc(Br)cc2)nn1S(=O)(=O)c1ccccc1	inactive
CCOC(=O)CNC(=O)CSc1nnc(NC(=O)c2ccc(C)cc2)s1	12.6 µM (active)
COc1ccc(-c2cc(=NC(CC(C)C)C(=O)O)c3cc(C)ccc3o2)cc1 (stereo not drawn)	inactive
COc1cc(SC)ccc1C(=O)NCCOc1c(C)cc(C)cc1C	inactive
COc1ccc(Oc2ncc3nc(-c4ccc(Cl)cc4)c(=O)n(CCC#N)c3n2)cc1	inactive
CCc1cccc(C)c1Nc1c(-c2ccccc2)nc2sccn12	inactive
CCOc1ccccc1/C=N/n1c(C)nc2ccccc2c1=O	inactive
COc1ccc(C(=O)NNC(=O)c2ccccn2)cc1	inactive
CCOc1ccc(S(=O)(=O)N2CCC(n3c(C)nc4cccnc43)CC2)cc1	inactive
COc1ccc(C(=O)Nc2onc3c2CCCC3)cc1	12.6 µM (active)
CCCNNC(=O)C(O)(c1ccccc1)c1ccccc1	inactive

SMILES	Potency
O=C(NCCCCc1ccccc1)NC[C@@H]1CC[C@@H](Cc2ccc(-c3ccccc3)cc2)O1	inactive
Cc1cccc(C(=O)O/N=C(\N)Cc2cccc3ccccc23)c1	inactive
CCn1c(SCC(=O)Nc2cccc(NC(C)=O)c2)nc2c([nH]c3ccccc32)c1=O	inactive
Cc1occc1C(=O)NNC(=S)Nc1ccccc1	inactive
COc1cccc(NC(=S)NCc2cccs2)c1	inactive
Cc1ccc(NC(=O)C(=O)NCC2(c3ccccc3)CCCC2)cc1C	inactive
O=C(/C=C/c1cc([N+](=O)[O-])ccc1OC(F)F)Nc1cccc([N+](=O)[O-])c1	inactive
Cc1onc(-c2ccccc2)c1C(=O)n1nnc2ccccc21	inactive
CCOC(=O)C1CCCN(S(=O)(=O)c2cc3c(cc2Cl)NC(=O)CO3)C1 (stereo not drawn)	inactive
Cc1cccc(C)c1NC(=O)Cn1c(=O)n(Cc2ccco2)c(=O)c2ccc(C(=O)NC3CCCC3)cc21	inactive
Cc1ccccc1-c1cnc2c(c1)C(=O)N([C@@H](C)CO)C[C@@H](C)[C@H](CN(C)Cc1ccccc1F)O2	inactive
CC(=O)OC1CC2C(C)(C)C(O)CC[C@@]2(C)C2CC[C@@]3(C)C(c4ccoc4)OC(=O)C4OC43[C@]12C (stereo partly drawn)	inactive
COc1cc(OC)c(OC)cc1CN1CCc2nc(N3CCN(c4ncccn4)CC3)ncc2C1	inactive
Cc1ccc(-c2cc(-c3ccccc3)no2)c(O)c1	5.01 µM (active)
COc1cccc2cc(-c3nc(-c4ccccc4F)no3)c(=O)oc12	inactive
Cn1c(=O)n(C)c2cc(C(=O)Nc3ccc4c(c3)OCO4)ccc21	inactive
Cc1cc2nc(-c3ccc[nH]c3=O)[nH]c2cc1C	12.6 µM (active)
CC(C)NC(=S)NN(c1ccccc1)c1ccccc1	inactive
CS(=O)(=O)c1nc(-c2ccc(Br)cc2)cc(-c2ccccc2)c1C#N	25.1 µM (active)
COc1ccc(NS(=O)(=O)c2ccc(-n3cccn3)cc2)cc1OC	inactive
C/C(=N\NC(=O)c1cc(-c2cccs2)nc2ccccc12)c1ccccn1	inactive
COc1cc(SC)ccc1C(=O)Nc1ccc(Br)cn1	8.91 µM (active)
